Rows were chosen to be rich in hits. Some 1.3% of all compounds tested hit in one or more screens of this group.
SARS 3CLpro inh: SARS-CoV 3CLpro protease inhibition; P0C6X7; 290,000 compounds, 0.14% hits; recombinant SARS-CoV 3CLpro, quenched FRET peptide cleavage; inhibition, % at 6 µM; AID 1706; in the data active = inhibition above about 12%
BH1578 lux ind: quorum light induction in luxS cqsA deficient V. cholerae | V. cholerae BH1578 lux reporter, luminescence, 6 h | activation, % at 18.7 µM | 350,000 compounds, 0.16% hits | AID 588436; in the data active = activation mostly above about 9.7%, no sharp cut-off
PriA SSB inh: blocks PriA binding to SSB C-terminal tail; AlphaScreen SSBct-PriA binding, biotinylated peptide; 430,000 compounds, 0.6% hits; inhibition, % at 33 µM; in the data active = inhibition mostly above about 37%, no sharp cut-off; inactive = mostly below about 20%;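 also: plate controls were negative control peptide for no effect and reference peptide for full effect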
TcdB inh: blocks C. difficile toxin B glycohydrolase activity. 350,000 compounds, 0.24% hits. P18177. inhibition, % at 9.99 µM. TcdB glycohydrolase enzymatic assay, plate reader; in the data active = inhibition above about 10%
CCHF vOTU inh: CCHFV vOTU protease inhibition; 370,000 compounds, 0.55% hits; inhibition, % at 11.5 µM; Pep-AMC fluorescence; AID 651958; in the data active = inhibition above about 30%; also: 0% = vehicle wells with enzyme and 100% = no enzyme wells
VHR inh abs: inhibitors of human VHR1 phosphatase (DUSP3); 290,000 compounds, 0.52% hits; recombinant VHR phosphatase, pNPP absorbance; AID 1654; P51452; inhibition, % at 13.3 µM; in the data active = inhibition above about 50%
* = called active by the depositor; i = inactive; nt = not tested or not shown.

SMILES	SARS 3CLpro inh	BH1578 lux ind	PriA SSB inh	TcdB inh	CCHF vOTU inh	VHR inh abs
CCOC(=O)c1c(C(C)(C)C)oc2ccc(OCc3cccc([N+](=O)[O-])c3)cc12	nt	nt	12	nt	nt	nt
O=C(Cn1nc(-c2ccco2)ccc1=O)Nc1cc(N2CCCC2)ncn1	nt	nt	-6	nt	nt	nt
CC(=O)c1c(N2CCN(C)CC2)[nH]c(-c2ccccc2)nc1=S	-4	-1	46*	nt	27	-12
Cc1cccc(NC=CC(=O)c2cccs2)c1C	nt	nt	-24	nt	nt	nt
COc1cc2ccccc2cc1C(=O)N(CCN(C)C)c1nc2ccc(C)cc2s1	2	-1	36	1	2	11
CCOC(=O)N1CCN(C(=O)CCCN2C(=O)CSc3nc(C)cc(C)c32)CC1	-1	nt	-13	nt	12	51*
CN(C)c1ccc(C(CNC(=O)c2ccco2)N2CCc3ccccc3C2)cc1 (stereo unspecified)	nt	nt	51	nt	nt	nt
Cc1ccc(C(C)CCN2CCC(n3nccc3NC(=O)c3ccccc3)CC2)o1 (stereo unspecified)	-4	nt	8	1	10	53*
c1ccc(Cc2nn[nH]n2)cc1	-8	nt	-15	nt	10	26
NC(=O)C1=C(c2ccccc2)c2ccccc2C1=O	nt	43*	-12	0	6	nt
CC12CN3CC(C)(CN(C1)C3c1cccnc1)C2=O (stereo unspecified)	-4	3	-1	nt	0	39
O=C(C1CCOCC1)N1CC[C@@H]2[C@@H](CO)Nc3ccc(-c4ccc(F)cc4)cc3[C@@H]21	nt	nt	nt	10*	nt	nt
CCC(=O)NCCCn1nc(-c2ccc(Cl)cc2)ccc1=O	nt	nt	-15	nt	nt	nt
COc1ccc2cc3c(nc2c1)OCC3	-8	i	0	11*	2	9
O=c1oc(-c2ccc([N+](=O)[O-])cc2)nc2ccccc12	5	i	6	5	-8	12
CCOc1cc(CNCc2cc(OC)cc(OC)c2)ccc1OC	1	i	0	-1	-16	51*
Cc1cn2nnc(C(=O)N(C)Cc3ccco3)c2c(=O)[nH]1	nt	nt	-6	nt	nt	nt
Cc1ccc(Nc2c([N+](=O)[O-])ccc3nonc23)c(C)c1	3	i	14	1	9	nt
Cn1ccnc1SCC1CCN(C(=O)c2cccs2)CC1	nt	nt	35*	nt	nt	nt
Oc1c(N=Nc2ccccn2)ccc2ccccc12	-1	-1	49*	nt	3	26
O=C(Nc1nc(-c2ccccn2)cs1)C1CC(=O)N(c2ccc3c(c2)OCCO3)C1 (stereo unspecified)	-2	0	78*	-1	2	6
CCSc1nnc(NC(=O)Nc2ccc(F)cc2)s1	nt	nt	-3	nt	nt	nt
COc1cc(OC)c2ccc(=O)oc2c1C(CCN1CCN(c2ccccc2)CC1)c1ccc(N(C)C)cc1 (stereo unspecified)	nt	i	55*	-2	-1	26
O=C(c1ccccc1F)N1CCN(c2nc3ccc(OC(F)(F)F)cc3s2)CC1	nt	nt	3	nt	nt	nt
CCc1nc(C(N)=O)c2[nH]c(=O)n(-c3ccccc3F)c2n1	0	-5	5	0	-46	2
SMILES	SARS 3CLpro inh	BH1578 lux ind	PriA SSB inh	TcdB inh	CCHF vOTU inh	VHR inh abs
N#CC1=C(N)C(C#N)(C#N)[C@H](c2ccncc2)[C@H]2CN(C(=O)OCc3ccccc3)CC=C12	-2	i	-10	nt	-19	54*
O=C(O)c1ccc(NC(=O)C2CC=CCC2C(=O)O)cc1 (stereo unspecified)	-2	-1	-1	nt	4	6
O=C(Cc1ccc(Cl)cc1)NCCOc1ccc2c(c1)OCO2	nt	nt	14	nt	nt	nt
COc1cccc(C(=O)Nc2cccc(-c3ccc4nnc(C)n4n3)c2)c1	nt	nt	-3	nt	nt	nt
CC(C)(C)OC(=O)NCCCNC(=O)c1cccc(Oc2ccccn2)c1	nt	nt	-6	nt	nt	nt
COc1ccc(-c2nc(C#N)c(N3CCCCC3)o2)cc1OC	nt	nt	59*	nt	nt	nt
C=CCN=c1scc(C)n1/N=C/c1ccc(O)c(O)c1	2	i	nt	15*	3	-17
COc1ccc(OC)c(S(=O)(=O)NCCn2ccnc2-c2ncccn2)c1	nt	nt	91*	nt	nt	nt
CC(=O)Nc1ccc(NC(=O)CSc2ccc3nnc(-c4ccccn4)n3n2)cc1	-4	-3	39*	0	-8	20
O=C(C1CCN(c2ncnc3c2nc2n3CCCCC2)CC1)N1CCCCC1	-4	0	12	-9	3	52*

Screens as filed in PubChem.
